The sample as a whole holds a higher share of hits than the screen did.
Bead autofluor = flagged as autofluorescent in microsphere protease counterscreen; hit rate 3.1% among 360,000; compound autofluorescence counterscreen, microsphere flow cytometry; hits give high values; fluorescence intensity (no concentration beside the values); AID 624483; in the data active = fluorescence intensity above about 16000; inconclusive = no clear call, values can overlap the other calls
BoNT A protease = inhibitors of Botulinum neurotoxin A light chain protease; multiplex microsphere protease substrate cleavage, flow cytometry; inhibition, % at 10 µM; hit rate 0.17% among 360,000; also: plate controls were buffer without enzyme for full effect and enzyme alone for no effect
Anthrax LF inh2 = inhibitors of Bacillus anthracis lethal factor protease; inhibition, % at 10 µM; AID 588501; multiplex microsphere protease cleavage assay, LF; hit rate 0.12% among 360,000; also: plate controls were buffer without enzyme for full effect and enzyme alone for no effect
BoNT F protease = inhibitors of Botulinum neurotoxin F light chain protease; Multiplex microsphere protease cleavage assay, flow cytometry; inhibition, % at 10 µM; hit rate 0.22% among 360,000; AID 588497; in the data active = inhibition above about 35%, passing the limit was not always enough; inconclusive = no clear call, values can overlap the other calls; also: plate controls were buffer without enzyme for full effect and enzyme alone for no effect
TcdB inh = blocks C. difficile toxin B glycohydrolase activity. P18177. TcdB glycohydrolase enzymatic assay, plate reader. AID 652162. hit rate 0.24% among 350,000. inhibition, % at 9.99 µM; in the data active = inhibition above about 10%
An asterisk follows results filed as active; ? = inconclusive; nt = no result given. Rule as the data show it, unless noted: active = inhibition above about 30%; inconclusive = no clear call, values can overlap the other calls; inactive = below that.

SMILES	Bead autofluor	BoNT A protease	Anthrax LF inh2	BoNT F protease	TcdB inh
O=C(NCCc1ccncc1)Nc1ccc(Cl)c(Cl)c1	4445	-0.8	-5.7	1.8	3.0
Cc1noc(C)c1NC(=O)N(C)C[C@@H]1Oc2ccc(NC(=O)CCCCCC(=O)Nc3ccccc3N)cc2C(=O)N([C@H](C)CO)C[C@@H]1C	nt	nt	nt	nt	-1.3
C=CCN(CC(=O)NCc1ccccc1)C(=O)c1csnn1	24034*	-1.9	0.5	-1.0	nt
Cc1noc(C)c1NC(=O)N[C@H]1CC[C@H](CCNC(=O)C2CCCC2)O[C@H]1CO	nt	nt	nt	nt	-0.7
CCOC(=O)c1sc(NC(=O)/C=C/c2cnn(CC)c2C)c(C(=O)OCC)c1C	11444	0.0	-1.4	-8.5	nt
O=[N+]([O-])c1ccc(/C=N/Nc2nc(N3CCCCC3)nc(N3CCCCC3)n2)o1	21202*	4.3	11.2	1.6	nt
CCCC(=O)Nc1ccc2c(c1)OC[C@H](C)N(C(=O)CC1CC1)C[C@H](C)[C@H](OC)CN(C)C2=O	nt	nt	nt	nt	-0.4
CCc1cccc(Oc2nn[nH]n2)c1	24949*	-2.6	0.3	-3.6	1.2
CCn1c(SCC(=O)Nc2ccccc2C(=O)OC)nnc1-c1ccoc1C	4111	-0.5	-2.4	-5.2	nt
O=C1c2cccc3c([N+](=O)[O-])ccc(c23)C(=O)N1c1ccccn1	2295	2.2	2.3	12.4	nt
O=C(C[C@H]1CC[C@H]2[C@@H](COC[C@@H](O)CN2C(=O)c2ccc(F)cc2)O1)NCCCN1CCOCC1	nt	nt	nt	nt	-1.3
COc1ccccc1-n1cnc2cc(NCc3cccs3)ccc21	2305	0.8	-7.9	3.8	nt
O=C(NCCN1CCCCC1)[C@H]1N[C@H]2c3ccc(-c4ccncc4)c(=O)n3C[C@H]2[C@@H]1CO	nt	nt	nt	nt	0.0
CCN(CC)CCCN1C(=O)C(O)=C(C(=O)c2cc3cccc(OC)c3o2)C1c1ccncc1 (stereo unspecified)	21784*	?	-15.8	5.3	nt
COC(=O)c1sc(NC(=O)c2c(C)noc2C)nc1C	nt	nt	nt	nt	0.0
O=c1oc2c(CN3CCOCC3)c(O)ccc2c2c1CCC2	20943*	-3.8	-0.3	-6.6	nt
COC(=O)CSc1nc2nc(C)c(Br)cc2[nH]1	9087	0.2	-11.6	-0.8	nt
Cc1ccc(NC2=NC(c3ccc(C)cc3)n3c(nc(C)cc3=O)N2)cc1 (stereo unspecified)	23058*	-2.8	-1.9	-7.6	nt
COc1ccc(C(=O)Nn2c(SCC(=O)NCc3ccco3)nc3ccccc3c2=O)cc1	3156	-0.4	0.0	8.9	nt
Cc1c(/C=N/NC(=O)c2cc(=O)[nH]c(=O)[nH]2)c2ccccn2c1C(=O)c1ccccc1	19024*	3.3	0.7	4.8	nt
O=S1CCCSC1c1cccnc1 (stereo unspecified)	21912*	1.6	-5.1	-1.1	nt
CC12CCC(C(=O)Nc3ccc4c(c3)OCCO4)(OC1=O)C2(C)C (stereo unspecified)	23818*	-1.6	0.8	-2.8	nt
Cc1ccc(C)n1-c1nc(=S)[nH][nH]1	16597*	-0.8	-0.9	-0.6	nt
C[C@@H]1CCCCO[C@@H](CN(C)C(=O)Nc2ccc(F)cc2)[C@H](C)CN([C@H](C)CO)C(=O)c2cc(NC(=O)CCC(F)(F)F)ccc2O1	nt	nt	nt	nt	1.5
COc1ccc2c(=O)c3c(=O)n(Cc4ccco4)c(-c4cc(OC)c(OC)c(OC)c4)nc3oc2c1	16166*	0.8	-0.7	1.9	nt
SMILES	Bead autofluor	BoNT A protease	Anthrax LF inh2	BoNT F protease	TcdB inh
O=C(c1ccccc1)c1c[nH]c(C(=O)NCCCN2CCOCC2)c1	22011*	?	-0.8	0.0	nt
N#CCCN1CCN(C2=NC(=O)C(=C3CCCCC3)S2)CC1	22432*	0.4	-1.7	0.3	1.2
CCOC(=O)C(=O)NC(C)c1ccccc1 (stereo unspecified)	4953	-1.8	0.9	-5.9	1.5
O=C(O)c1ccc(CSc2nc3c(c(=O)[nH]2)CCC3)cc1	3724	-0.3	-4.1	-1.4	-0.7
CN1CCN(C(=O)C[C@H]2C[C@@H]3c4cc(NC(=O)Nc5ccc(F)cc5)ccc4O[C@@H]3[C@@H](CO)O2)CC1	nt	nt	nt	nt	-0.3
CCOC(=O)Cc1cc(=O)[nH]c(/N=C(\N)Nc2ccc(C)cc2C)n1	23280*	-0.3	1.0	-0.6	nt
Oc1ccc(NC(=S)Nc2ccc(O)cc2)cc1	4265	-0.5	-2.7	-1.1	9.2
CCOC(=O)c1sc(NC(=O)CSc2nnc(Cc3ccccc3)o2)c(C(=O)OCC)c1C	23789*	-1.2	-4.2	-3.2	nt
O=C1C(=Cc2ccc(Br)o2)C(=O)c2ccccc21	7134	2.6	5.7	34.5*	nt
